# Results from the supplement of paper PMC10849652.
# About 7,900 targets were measured; listed, in parts, are those with a hit and a random draw of the rest. About 0.6% of all pairs of compound and target were hits. Unmarked numbers belong to inactive results.
# How the values were obtained:
# Experiment in all cases: log2 fold change, soluble protein after heating vs DMSO (PISA); higher = thermal stabilisation; K562 cells, 10 uM, 30 min; active = over 0.2 and 3.5 SD of the protein, either way, in both replicates (recomputed)
# [1] = compound: CC1=C(C=C(C=C1)NC(=O)C2=CC(=CC=C2)C(C)(C)C#N)NC3=CC4=C(C=C3)N=CN(C4=O)C
# Procedure, shortened: (§1)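 K562 cells at 2×10^6 cells/mL were exposed to 10 μM compound for 30 min, then aliquots were heated for 3 min across 48°C-58°C, pooled, and extracted in PBS containing 0.5% NP-40 at 4°C. The supernatant after 21,000xg for 90 min was taken as soluble protein and measured by TMTpro 16plex LC-MS/MS with channel sums equalised. Thermal stability is reported relative to control samples, with values from duplicates. Fold changes are given on a log2 scale.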
# [2] = compound: CC1=C(C=C(C=C1)NC(=O)C2=CC(=CC=C2)N(C)C)NC(=O)C3=CC=C(C=C3)O
# Procedure, shortened: as §1
# [3] = compound: CC1=CC=C(C=C1)SC2=C3C=C(SC3=CN=C2)C(=O)N
# Procedure, shortened: as §1
# [4] = compound: CC1=NC(=CC=C1)C2=C(N=C(N2)C(C)(C)C)C3=CC4=NC=CN=C4C=C3
# Procedure, shortened: as §1
# Nexturastat A = compound: CCCCN(Cc1ccc(C(=O)NO)cc1)C(=O)Nc1ccccc1 [Nexturastat A]
# Procedure, shortened: as §1
# vemurafenib = compound: CCCS(=O)(=O)Nc1ccc(F)c(C(=O)c2c[nH]c3ncc(-c4ccc(Cl)cc4)cc23)c1F [vemurafenib]
# Procedure, shortened: as §1
# [5] = compound: CCCS(=O)(=O)Nc1ccc(F)c(C(=O)c2c[nH]c3ncc(Cl)cc23)c1F
# Procedure, shortened: as §1
# [6] = compound: CCCc1cc(C)[nH]c(=O)c1CNC(=O)c1cc(-c2ccnc(N3CCN(C)CC3)c2)cc2c1cnn2C(C)C
# Procedure, shortened: as §1
# givinostat = compound: CCN(CC)Cc1ccc2cc(COC(=O)Nc3ccc(C(=O)NO)cc3)ccc2c1 [givinostat]
# Procedure, shortened: as §1
# barasertib = compound: CCN(CCCOc1ccc2c(Nc3cc(CC(=O)Nc4cccc(F)c4)[nH]n3)ncnc2c1)CCOP(=O)(O)O [barasertib]
# Procedure, shortened: as §1
# Sequence of UniProt Q8IW41 (Q8IW41 whole entry, looked up): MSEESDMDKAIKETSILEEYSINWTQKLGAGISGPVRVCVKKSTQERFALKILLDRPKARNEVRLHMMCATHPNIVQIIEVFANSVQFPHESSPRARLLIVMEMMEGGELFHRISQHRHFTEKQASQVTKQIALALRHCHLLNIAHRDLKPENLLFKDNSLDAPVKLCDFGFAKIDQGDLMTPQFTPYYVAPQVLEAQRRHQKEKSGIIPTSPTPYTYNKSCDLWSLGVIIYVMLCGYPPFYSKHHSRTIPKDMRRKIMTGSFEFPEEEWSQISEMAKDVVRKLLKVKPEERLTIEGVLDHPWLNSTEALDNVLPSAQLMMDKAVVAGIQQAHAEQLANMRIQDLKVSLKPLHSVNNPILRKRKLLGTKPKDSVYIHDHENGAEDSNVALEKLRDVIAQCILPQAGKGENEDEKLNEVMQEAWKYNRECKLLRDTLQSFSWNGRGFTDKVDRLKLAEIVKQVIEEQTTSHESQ
# Sequence of UniProt P29966 (P29966 whole entry, looked up): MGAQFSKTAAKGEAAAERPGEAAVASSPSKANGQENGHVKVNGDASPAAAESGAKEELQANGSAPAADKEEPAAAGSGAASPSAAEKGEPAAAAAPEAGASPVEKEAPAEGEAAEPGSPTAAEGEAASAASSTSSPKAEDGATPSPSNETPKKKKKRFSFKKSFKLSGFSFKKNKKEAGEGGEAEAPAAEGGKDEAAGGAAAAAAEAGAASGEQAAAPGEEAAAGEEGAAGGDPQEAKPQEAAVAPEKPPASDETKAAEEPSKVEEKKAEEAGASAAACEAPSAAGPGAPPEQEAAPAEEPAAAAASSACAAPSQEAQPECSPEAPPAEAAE
# Sequence of UniProt Q14624 (Q14624 whole entry, looked up): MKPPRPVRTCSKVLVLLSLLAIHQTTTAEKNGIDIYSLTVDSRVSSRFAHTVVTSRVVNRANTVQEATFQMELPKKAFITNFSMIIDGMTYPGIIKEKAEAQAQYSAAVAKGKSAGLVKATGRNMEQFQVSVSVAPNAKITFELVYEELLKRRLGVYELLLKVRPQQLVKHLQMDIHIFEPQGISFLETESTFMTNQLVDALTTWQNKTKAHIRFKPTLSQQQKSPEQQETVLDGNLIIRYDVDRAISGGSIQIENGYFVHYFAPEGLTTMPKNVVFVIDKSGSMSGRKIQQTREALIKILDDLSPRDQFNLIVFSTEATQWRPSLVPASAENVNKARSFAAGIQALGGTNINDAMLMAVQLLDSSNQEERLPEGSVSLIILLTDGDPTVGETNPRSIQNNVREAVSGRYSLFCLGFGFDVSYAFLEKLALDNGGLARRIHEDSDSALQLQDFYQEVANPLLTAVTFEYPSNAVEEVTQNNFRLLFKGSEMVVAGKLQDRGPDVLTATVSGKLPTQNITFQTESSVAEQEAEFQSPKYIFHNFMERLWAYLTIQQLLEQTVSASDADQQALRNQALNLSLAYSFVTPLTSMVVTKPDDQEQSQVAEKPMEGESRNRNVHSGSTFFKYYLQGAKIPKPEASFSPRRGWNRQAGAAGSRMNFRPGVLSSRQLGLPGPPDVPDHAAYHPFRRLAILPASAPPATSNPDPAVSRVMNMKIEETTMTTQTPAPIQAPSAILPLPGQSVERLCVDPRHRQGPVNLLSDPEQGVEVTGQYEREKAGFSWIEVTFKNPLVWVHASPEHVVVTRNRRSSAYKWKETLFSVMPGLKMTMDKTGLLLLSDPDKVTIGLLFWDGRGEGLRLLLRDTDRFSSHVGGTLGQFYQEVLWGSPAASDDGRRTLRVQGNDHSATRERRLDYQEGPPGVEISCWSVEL
# Sequence of UniProt Q6N075 (Q6N075 whole entry, looked up): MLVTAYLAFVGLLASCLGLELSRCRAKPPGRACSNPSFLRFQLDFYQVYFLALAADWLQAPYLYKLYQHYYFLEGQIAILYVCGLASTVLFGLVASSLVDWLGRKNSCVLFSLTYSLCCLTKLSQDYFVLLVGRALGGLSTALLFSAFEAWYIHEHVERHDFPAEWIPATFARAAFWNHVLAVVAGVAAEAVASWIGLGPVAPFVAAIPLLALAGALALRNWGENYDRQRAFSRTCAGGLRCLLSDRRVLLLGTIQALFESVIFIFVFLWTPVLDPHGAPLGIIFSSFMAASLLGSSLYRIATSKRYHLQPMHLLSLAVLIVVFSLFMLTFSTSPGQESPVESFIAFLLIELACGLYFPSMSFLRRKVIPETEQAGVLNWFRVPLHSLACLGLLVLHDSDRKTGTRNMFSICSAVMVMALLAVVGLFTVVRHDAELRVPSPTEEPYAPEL
# Sequence of UniProt Q68DH5 (Q68DH5 whole entry, looked up): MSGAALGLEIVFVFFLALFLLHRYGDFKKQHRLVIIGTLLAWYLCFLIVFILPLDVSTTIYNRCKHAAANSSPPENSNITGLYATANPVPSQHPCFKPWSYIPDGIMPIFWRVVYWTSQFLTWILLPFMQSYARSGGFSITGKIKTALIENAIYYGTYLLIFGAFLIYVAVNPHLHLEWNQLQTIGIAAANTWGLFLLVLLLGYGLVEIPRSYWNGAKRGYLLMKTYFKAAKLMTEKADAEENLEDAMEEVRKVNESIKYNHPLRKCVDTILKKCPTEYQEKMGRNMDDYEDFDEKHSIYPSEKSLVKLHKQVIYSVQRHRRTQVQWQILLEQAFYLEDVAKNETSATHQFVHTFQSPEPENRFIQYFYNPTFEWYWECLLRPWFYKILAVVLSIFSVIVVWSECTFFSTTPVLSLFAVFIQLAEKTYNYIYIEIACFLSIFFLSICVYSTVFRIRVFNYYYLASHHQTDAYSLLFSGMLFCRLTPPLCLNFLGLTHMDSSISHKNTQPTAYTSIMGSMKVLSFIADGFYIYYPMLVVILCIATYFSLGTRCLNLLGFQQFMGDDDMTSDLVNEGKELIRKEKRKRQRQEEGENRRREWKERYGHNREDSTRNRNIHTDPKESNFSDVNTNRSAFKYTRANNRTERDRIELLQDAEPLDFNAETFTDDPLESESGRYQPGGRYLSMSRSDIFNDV
# Sequence of UniProt Q6P9B9 (Q6P9B9 whole entry, looked up): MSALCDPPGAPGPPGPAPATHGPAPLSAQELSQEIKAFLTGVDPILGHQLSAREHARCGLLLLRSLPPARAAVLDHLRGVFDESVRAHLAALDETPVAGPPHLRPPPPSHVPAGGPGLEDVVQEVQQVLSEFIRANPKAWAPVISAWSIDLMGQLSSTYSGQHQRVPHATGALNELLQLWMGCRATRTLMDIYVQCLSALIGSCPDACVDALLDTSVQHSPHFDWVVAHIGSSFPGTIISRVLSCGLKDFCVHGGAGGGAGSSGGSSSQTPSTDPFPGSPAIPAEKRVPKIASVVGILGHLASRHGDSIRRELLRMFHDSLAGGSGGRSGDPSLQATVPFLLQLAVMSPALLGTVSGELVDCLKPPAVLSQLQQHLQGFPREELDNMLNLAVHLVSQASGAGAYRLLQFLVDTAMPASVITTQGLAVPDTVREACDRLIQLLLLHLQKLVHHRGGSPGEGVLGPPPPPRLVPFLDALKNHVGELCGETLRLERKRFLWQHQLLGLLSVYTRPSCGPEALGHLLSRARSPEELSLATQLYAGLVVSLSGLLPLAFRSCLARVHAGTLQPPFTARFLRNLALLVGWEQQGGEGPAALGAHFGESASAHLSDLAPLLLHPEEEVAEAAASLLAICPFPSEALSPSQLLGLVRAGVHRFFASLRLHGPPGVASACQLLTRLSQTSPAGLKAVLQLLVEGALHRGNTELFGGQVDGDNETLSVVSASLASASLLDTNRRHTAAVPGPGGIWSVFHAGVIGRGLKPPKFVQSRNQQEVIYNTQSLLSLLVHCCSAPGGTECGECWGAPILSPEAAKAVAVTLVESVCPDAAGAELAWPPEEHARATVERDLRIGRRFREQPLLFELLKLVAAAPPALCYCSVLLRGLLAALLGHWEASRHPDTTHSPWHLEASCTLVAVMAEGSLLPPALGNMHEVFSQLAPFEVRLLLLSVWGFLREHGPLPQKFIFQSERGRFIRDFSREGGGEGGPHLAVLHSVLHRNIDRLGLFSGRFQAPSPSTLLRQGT
# Sequence of UniProt Q96AQ8 (Q96AQ8 whole entry, looked up): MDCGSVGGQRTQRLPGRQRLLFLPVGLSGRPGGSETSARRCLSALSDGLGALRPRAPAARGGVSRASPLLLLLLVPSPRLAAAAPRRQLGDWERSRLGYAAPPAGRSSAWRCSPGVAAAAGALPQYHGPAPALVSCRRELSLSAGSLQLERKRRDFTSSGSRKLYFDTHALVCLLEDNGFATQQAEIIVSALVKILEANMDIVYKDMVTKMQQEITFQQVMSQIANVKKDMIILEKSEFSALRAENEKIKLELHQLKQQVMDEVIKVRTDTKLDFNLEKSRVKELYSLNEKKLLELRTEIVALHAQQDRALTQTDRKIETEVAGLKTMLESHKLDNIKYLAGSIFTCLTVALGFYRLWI
# Sequence of UniProt P33947 (P33947 whole entry, looked up): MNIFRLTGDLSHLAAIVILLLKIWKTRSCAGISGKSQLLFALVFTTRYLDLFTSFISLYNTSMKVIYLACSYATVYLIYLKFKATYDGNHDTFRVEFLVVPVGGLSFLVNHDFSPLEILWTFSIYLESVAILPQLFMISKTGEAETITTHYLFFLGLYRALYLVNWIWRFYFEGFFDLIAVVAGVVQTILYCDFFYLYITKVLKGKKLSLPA
Target,log2 fold change [1],log2 fold change [2],log2 fold change [3],log2 fold change [4],log2 fold change (Nexturastat A),log2 fold change (vemurafenib),log2 fold change [5],log2 fold change [6],log2 fold change (givinostat),log2 fold change (barasertib)
KRAS isoform 2 (UniProt P01116),-0.034,0.046,-0.023,-0.026,-0.063,-0.03,-0.093,-0.073,0.014,0.003
MAP3K20 (UniProt Q9NYL2),-0.448 (active),-0.098,-0.014,0.03,0.062,-0.254,-0.163,0.022,-0.089,-0.02
MAPKAPK5 (UniProt Q8IW41),0.004,-0.02,-0.015,0.013,0.003,0.028,0.11,0.038,0.225,-0.03
KDELR2 (UniProt P33947),0.058,0.099,0.064,-0.094,-0.13,-0.079,-0.054,-0.128,-0.064,0.036
LPCAT3 (UniProt Q6P1A2),0.289 (active),-0.029,0.052,0.033,-0.226,-0.019,0.036,0.089,0.031,-0.005
LMBRD2 (UniProt Q68DH5),-0.038,0.016,0.043,0,0.019,-0.052,-0.03,0.038,0.043,0.011
MCUR1 (UniProt Q96AQ8),0,-0.067,-0.01,0.012,-0.06,0.018,-0.041,-0.079,-0.033,-0.008
MAP3K4 isoform 2 (UniProt Q9Y6R4),-0.012,0.026,-0.018,-0.003,0.008,-0.033,-0.001,-0.012,-0.015,0.02
IGF2R (UniProt P11717),-0.039,-0.016,0.037,-0.004,0.014,-0.022,-0.007,-0.036,-0.018,0.002
MFSD5 isoform 2 (UniProt Q6N075),0.038,0.015,-0.078,0.064,-0.014,0.023,-0.118,-0.039,-0.039,0.122
LSR (UniProt Q86X29),-0.051,0.016,-0.05,-0.05,-0.074,-0.028,-0.061,-0.019,-0.046,-0.016
ITM2B (UniProt Q9Y287),0.01,-0.052,0.036,-0.046,-0.05,-0.101,-0.016,-0.482,0.001,0.076
LARP4 isoform 4 (UniProt Q71RC2),0.066,0.005,-0.041,-0.002,0.251,-0.017,0.018,0.054,0.04,-0.053
MARCKS (UniProt P29966),-0.001,-0.066,0.01,0.072,-0.104,0.047,-0.004,0.252,-0.096,0.005
MICU2 (UniProt Q8IYU8),0.022,0.067,0.091,0.05,0.198,0.053,0.183,0.042,-0.009,0.079
KPNA6 (UniProt O60684),-0.06,-0.02,-0.014,-0.063,0.156,-0.09,0.078,0.068,0.018,0.047
INTS5 (UniProt Q6P9B9),0.091,-0.061,0.026,0.042,0.01,0.087,0.074,0.122,0.038,0.015
MICU1 isoform 3 (UniProt Q9BPX6),-0.002,0.052,-0.003,-0.028,0.117,-0.049,0.042,-0.001,0,0.012
KIF13A (UniProt Q9H1H9),-0.005,0.021,-0.005,-0.004,0.018,-0.045,0.04,-0.005,-0.021,-0.009
MAPK8 isoform 3 (UniProt P45983),-0.038,-0.026,-0.015,-0.012,-0.099,0.027,0.012,0.016,0.119,0.056
LYN (UniProt P07948),0.195,-0.053,-0.036,0.037,0.293,-0.016,-0.143,-0.22,0.211,-0.057
KDM5D isoform 3 (UniProt Q9BY66),-0.132,-0.144,0.036,0.039,-0.08,0.003,0.128,-0.004,0.014,0.108
JMJD6 isoform 3 (UniProt Q6NYC1),0.055,-0.085,0.092,0.024,-0.147,0.002,0.049,0.071,-0.095,-0.007
ITIH4 (UniProt Q14624),-0.14,0.166,0.135,0.214,0.014,0.224,0.012,-0.211,-0.005,0.014
MAP4K4 isoform 3 (UniProt O95819),-0.166,0.013,0.022,0.012,0.033,-0.007,0.028,-0.02,0.017,-0.012
LNPEP (UniProt Q9UIQ6),0.018,0.03,0.01,-0.009,-0.051,-0.013,0.015,0.008,0.014,-0.009
MAP2K3 isoform 3 (UniProt P46734),-0.071,-0.074,-0.051,-0.08,0.103,-0.031,-0.008,0.021,0.002,0.042
LMF2 (UniProt Q9BU23),0.009,-0.07,0.025,-0.078,-0.022,0.067,-0.022,0.016,0.033,-0.002
KIF21A isoform 4 (UniProt Q7Z4S6),0.051,-0.067,-0.003,-0.043,0.106,-0.045,0.014,-0.025,0.069,0.104
